# What was measured:
# [1] = molecular target: Melanoma inhibitory activity protein 2 (UniProt Q96PC5); assay: cross-link between two proteins; cross-linking mass spectrometry
# Zinc finger protein DPF3 = Zinc finger protein DPF3 (UniProt Q92784); assay: as above
# [2] = molecular target: Keratin, type I cytoskeletal 10 (UniProt P13645); assay: as above
# Tubulin alpha-3E chain = Tubulin alpha-3E chain (UniProt Q6PEY2); assay: co-fractionation; co-fractionation; cross-linking mass spectrometry
# 14-3-3 protein epsilon = 14-3-3 protein epsilon (UniProt P62258); assay: cross-linking mass spectrometry
# [3] = molecular target: Calcineurin B homologous protein 1 (UniProt Q99653); assay: cross-linking mass spectrometry
# [4] = molecular target: Charged multivesicular body protein 1a (UniProt Q9HD42); assay: cross-linking mass spectrometry
# [5] = molecular target: Charged multivesicular body protein 1b (UniProt Q7LBR1); assay: cross-linking mass spectrometry
# [6] = molecular target: Charged multivesicular body protein 3 (UniProt Q9Y3E7); assay: cross-linking mass spectrometry
# [7] = molecular target: Charged multivesicular body protein 4b (UniProt Q9H444); assay: cross-linking mass spectrometry
# [8] = molecular target: Endoplasmic reticulum resident protein 44 (UniProt Q9BS26); assay: cross-linking mass spectrometry
# Integrin beta-5 = Integrin beta-5 (UniProt P18084); assay: cross-linking mass spectrometry
# Laminin subunit gamma-1 = Laminin subunit gamma-1 (UniProt P11047); assay: cross-linking mass spectrometry
# [9] = molecular target: Splicing factor 3A subunit 1 (UniProt Q15459); assay: cross-linking mass spectrometry
# [10] = molecular target: Splicing factor 3B subunit 2 (UniProt Q13435); assay: cross-linking mass spectrometry
# [11] = molecular target: Splicing factor 3B subunit 5 (UniProt Q9BWJ5); assay: cross-linking mass spectrometry
# Splicing factor 45 = Splicing factor 45 (UniProt Q96I25); assay: cross-linking mass spectrometry
# Syntaxin-8 = Syntaxin-8 (UniProt Q9UNK0); assay: cross-linking mass spectrometry
# [12] = molecular target: U1 small nuclear ribonucleoprotein A (UniProt P09012); assay: cross-linking mass spectrometry
# [13] = molecular target: Vacuolar protein sorting-associated protein 16 homolog (UniProt Q9H269); assay: cross-linking mass spectrometry
# [14] = molecular target: Vacuolar protein sorting-associated protein 45 (UniProt Q9NRW7); assay: cross-linking mass spectrometry
# [15] = molecular target: Vesicle transport through interaction with t-SNAREs homolog 1A (UniProt Q96AJ9); assay: cross-linking mass spectrometry
# [16] = molecular target: Metastasis-associated protein MTA2 (UniProt O94776); assay: cross-link between two proteins; cross-linking mass spectrometry
# [17] = molecular target: Methyl-CpG-binding domain protein 2 (UniProt Q9UBB5); assay: as above
# [18] = molecular target: Methyl-CpG-binding domain protein 3 (UniProt O95983); assay: as above
# Plexin-A1 = Plexin-A1 (UniProt Q9UIW2); assay: as above
# [19] = molecular target: Polyadenylate-binding protein 3 (UniProt Q9H361); assay: as above
# [20] = molecular target: Probable serine carboxypeptidase CPVL (UniProt Q9H3G5); assay: as above
# [21] = molecular target: Proteasome subunit beta type-3 (UniProt P49720); assay: as above
# [22] = molecular target: Putative elongation factor 1-alpha-like 3 (UniProt Q5VTE0); assay: as above
# [23] = molecular target: Putative heat shock protein HSP 90-alpha A4 (UniProt Q58FG1); assay: as above
# RNA-binding protein Raly = RNA-binding protein Raly (UniProt Q9UKM9); assay: as above
# [24] = molecular target: SIR2 antiphage-like protein 2 (UniProt Q9NWS6); assay: as above
# [25] = molecular target: Serine palmitoyltransferase 2 (UniProt O15270); assay: as above
# [26] = molecular target: Serine/threonine-protein kinase MARK2 (UniProt Q7KZI7); assay: as above
# [27] = molecular target: Splicing factor 3B subunit 2 (UniProt Q13435); assay: as above
# [28] = molecular target: Structural maintenance of chromosomes protein 3 (UniProt Q9UQE7); assay: as above
# [29] = molecular target: Succinate dehydrogenase [ubiquinone] flavoprotein subunit, mitochondrial (UniProt P31040); assay: as above
# THO complex subunit 2 = THO complex subunit 2 (UniProt Q8NI27); assay: as above
# THO complex subunit 3 = THO complex subunit 3 (UniProt Q96J01); assay: as above
# [30] = molecular target: Transcriptional repressor p66-beta (UniProt Q8WXI9); assay: as above
# [31] = molecular target: Transforming protein RhoA (UniProt P61586); assay: as above
# [32] = molecular target: V-type proton ATPase subunit D (UniProt Q9Y5K8); assay: as above
# Sequence of Melanoma inhibitory activity protein 2 (Q96PC5 whole entry): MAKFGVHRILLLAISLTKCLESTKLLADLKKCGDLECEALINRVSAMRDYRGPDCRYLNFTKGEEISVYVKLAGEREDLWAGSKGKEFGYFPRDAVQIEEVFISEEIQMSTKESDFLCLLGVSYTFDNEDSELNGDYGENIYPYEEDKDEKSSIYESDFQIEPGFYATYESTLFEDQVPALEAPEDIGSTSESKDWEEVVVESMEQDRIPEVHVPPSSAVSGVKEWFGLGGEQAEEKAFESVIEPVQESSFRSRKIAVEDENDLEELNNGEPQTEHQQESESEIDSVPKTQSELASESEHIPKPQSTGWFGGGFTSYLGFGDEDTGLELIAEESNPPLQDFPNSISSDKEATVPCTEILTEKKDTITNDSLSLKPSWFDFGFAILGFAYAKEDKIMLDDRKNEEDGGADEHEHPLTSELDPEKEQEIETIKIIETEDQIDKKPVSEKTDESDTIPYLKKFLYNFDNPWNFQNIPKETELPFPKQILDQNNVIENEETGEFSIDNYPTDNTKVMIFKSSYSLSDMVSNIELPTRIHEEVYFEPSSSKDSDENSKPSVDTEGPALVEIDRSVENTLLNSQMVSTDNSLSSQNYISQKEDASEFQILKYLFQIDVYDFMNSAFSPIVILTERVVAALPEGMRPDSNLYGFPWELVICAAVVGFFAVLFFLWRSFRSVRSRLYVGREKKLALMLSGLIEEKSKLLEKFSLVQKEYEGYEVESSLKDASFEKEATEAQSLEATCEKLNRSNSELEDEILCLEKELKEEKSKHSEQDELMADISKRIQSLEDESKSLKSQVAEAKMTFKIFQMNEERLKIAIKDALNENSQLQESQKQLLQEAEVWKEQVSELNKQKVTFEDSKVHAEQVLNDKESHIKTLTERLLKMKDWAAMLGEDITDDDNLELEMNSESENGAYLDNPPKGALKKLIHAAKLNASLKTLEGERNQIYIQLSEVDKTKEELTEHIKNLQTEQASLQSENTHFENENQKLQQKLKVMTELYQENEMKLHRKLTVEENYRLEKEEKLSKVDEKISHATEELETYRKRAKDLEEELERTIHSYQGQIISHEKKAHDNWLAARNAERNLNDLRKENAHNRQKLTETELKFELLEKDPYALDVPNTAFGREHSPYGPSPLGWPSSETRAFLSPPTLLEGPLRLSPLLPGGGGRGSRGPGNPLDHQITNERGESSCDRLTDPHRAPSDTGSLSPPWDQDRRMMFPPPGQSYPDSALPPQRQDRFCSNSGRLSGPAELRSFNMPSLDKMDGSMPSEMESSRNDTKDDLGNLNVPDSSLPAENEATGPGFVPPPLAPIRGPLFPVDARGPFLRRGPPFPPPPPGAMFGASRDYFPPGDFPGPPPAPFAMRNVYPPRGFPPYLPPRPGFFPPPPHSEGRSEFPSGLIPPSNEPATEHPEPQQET
# Sequence of Charged multivesicular body protein 3 (Q9Y3E7 whole entry): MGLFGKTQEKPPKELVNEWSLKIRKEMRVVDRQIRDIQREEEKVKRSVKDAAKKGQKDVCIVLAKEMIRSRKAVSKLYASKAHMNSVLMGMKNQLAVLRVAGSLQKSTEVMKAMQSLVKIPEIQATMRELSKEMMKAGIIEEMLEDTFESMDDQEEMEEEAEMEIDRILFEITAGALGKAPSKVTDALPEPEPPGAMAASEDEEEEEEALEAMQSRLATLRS
# Sequence of Charged multivesicular body protein 1a (Q9HD42 whole entry): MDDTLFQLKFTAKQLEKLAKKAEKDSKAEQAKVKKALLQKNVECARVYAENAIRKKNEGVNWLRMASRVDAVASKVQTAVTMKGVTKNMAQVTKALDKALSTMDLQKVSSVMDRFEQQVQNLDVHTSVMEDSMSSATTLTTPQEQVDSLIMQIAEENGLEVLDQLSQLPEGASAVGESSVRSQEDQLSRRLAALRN
# Sequence of Vesicle transport through interaction with t-SNAREs homolog 1A (Q96AJ9 whole entry): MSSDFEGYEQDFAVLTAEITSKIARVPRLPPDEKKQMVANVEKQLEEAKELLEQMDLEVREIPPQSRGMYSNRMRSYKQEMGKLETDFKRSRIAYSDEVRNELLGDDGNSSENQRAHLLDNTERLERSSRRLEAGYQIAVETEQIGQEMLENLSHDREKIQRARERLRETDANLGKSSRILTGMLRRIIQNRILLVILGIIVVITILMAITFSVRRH
# Sequence of Calcineurin B homologous protein 1 (Q99653 whole entry): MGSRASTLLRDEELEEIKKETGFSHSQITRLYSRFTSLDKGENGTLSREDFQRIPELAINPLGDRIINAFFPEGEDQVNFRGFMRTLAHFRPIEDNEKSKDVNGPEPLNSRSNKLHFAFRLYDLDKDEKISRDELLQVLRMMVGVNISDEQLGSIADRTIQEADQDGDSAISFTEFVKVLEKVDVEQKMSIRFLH
# Sequence of Charged multivesicular body protein 4b (Q9H444 whole entry): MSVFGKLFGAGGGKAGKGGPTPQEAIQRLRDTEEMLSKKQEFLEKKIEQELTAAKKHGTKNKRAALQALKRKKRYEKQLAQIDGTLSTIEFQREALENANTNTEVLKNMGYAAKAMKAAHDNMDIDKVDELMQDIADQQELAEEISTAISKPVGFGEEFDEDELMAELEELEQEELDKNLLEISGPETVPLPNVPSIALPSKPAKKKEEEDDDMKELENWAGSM
# Sequence of THO complex subunit 3 (Q96J01 whole entry, one chain of several): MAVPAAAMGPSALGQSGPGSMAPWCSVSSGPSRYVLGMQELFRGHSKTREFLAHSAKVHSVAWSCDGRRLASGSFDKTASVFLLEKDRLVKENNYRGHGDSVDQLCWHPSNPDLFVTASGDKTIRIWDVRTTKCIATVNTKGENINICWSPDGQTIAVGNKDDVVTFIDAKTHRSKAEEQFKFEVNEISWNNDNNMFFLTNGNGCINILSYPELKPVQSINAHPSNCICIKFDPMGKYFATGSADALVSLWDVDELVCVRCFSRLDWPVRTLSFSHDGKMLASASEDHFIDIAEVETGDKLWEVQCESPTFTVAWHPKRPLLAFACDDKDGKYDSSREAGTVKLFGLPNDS
# Sequence of Protein disulfide-isomerase, P07237 (P07237 whole entry): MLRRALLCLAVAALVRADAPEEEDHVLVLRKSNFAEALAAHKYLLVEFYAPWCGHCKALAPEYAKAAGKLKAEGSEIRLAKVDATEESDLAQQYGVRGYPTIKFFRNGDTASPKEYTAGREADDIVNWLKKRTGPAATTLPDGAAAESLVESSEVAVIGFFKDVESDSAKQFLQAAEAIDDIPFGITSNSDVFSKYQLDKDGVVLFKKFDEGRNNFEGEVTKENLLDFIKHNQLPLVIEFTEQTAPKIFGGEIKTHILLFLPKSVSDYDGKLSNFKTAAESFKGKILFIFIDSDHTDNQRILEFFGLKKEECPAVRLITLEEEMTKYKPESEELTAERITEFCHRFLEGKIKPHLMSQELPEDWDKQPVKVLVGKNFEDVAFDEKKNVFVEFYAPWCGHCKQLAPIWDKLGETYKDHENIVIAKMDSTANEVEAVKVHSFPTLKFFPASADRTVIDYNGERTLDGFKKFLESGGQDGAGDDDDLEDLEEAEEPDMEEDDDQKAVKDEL
# Sequence of Tubulin alpha-3E chain (Q6PEY2 whole entry): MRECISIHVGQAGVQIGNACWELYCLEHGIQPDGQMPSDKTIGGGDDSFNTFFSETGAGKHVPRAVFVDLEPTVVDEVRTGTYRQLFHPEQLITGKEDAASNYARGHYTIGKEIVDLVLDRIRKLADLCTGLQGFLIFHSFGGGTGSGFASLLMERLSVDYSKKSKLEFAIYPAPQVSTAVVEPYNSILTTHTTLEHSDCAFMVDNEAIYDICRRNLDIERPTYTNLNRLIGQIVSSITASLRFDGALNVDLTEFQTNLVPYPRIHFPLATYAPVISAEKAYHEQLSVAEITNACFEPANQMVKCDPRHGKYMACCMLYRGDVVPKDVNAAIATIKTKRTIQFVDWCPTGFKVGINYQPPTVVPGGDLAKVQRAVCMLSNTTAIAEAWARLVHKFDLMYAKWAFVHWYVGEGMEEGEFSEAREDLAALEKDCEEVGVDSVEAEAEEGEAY
# Sequence of Transcriptional repressor p66-beta (Q8WXI9 whole entry): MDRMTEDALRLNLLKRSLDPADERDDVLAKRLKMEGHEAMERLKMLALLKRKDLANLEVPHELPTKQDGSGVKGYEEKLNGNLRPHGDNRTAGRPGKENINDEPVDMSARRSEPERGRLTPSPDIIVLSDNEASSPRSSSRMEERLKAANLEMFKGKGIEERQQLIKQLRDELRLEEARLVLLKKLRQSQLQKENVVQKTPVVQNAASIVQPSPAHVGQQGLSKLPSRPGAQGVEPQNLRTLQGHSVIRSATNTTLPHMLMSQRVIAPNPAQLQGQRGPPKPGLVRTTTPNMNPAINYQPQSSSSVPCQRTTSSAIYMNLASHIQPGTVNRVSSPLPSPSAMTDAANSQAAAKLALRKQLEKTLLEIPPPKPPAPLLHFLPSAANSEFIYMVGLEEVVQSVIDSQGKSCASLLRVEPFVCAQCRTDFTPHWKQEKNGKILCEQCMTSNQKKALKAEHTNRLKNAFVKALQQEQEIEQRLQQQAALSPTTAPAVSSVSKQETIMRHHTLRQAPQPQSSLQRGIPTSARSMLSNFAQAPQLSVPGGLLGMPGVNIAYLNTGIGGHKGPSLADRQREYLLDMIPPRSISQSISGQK
# Sequence of Syntaxin-8 (Q9UNK0 whole entry): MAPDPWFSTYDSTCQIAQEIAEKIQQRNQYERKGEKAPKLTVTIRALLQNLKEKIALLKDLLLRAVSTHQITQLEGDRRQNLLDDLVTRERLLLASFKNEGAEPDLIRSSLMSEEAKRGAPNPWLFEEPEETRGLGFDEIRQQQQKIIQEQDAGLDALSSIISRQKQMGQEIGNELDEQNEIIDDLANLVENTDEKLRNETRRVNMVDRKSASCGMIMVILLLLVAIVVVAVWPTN
# Sequence of Transforming protein RhoA (P61586 whole entry): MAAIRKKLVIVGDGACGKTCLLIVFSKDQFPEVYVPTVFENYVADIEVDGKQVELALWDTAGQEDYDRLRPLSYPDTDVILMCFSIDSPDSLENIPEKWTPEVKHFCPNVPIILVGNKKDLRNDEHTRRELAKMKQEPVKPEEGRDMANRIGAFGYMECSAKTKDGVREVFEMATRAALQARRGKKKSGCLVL
# Sequence of Splicing factor 3B subunit 5 (Q9BWJ5 whole entry): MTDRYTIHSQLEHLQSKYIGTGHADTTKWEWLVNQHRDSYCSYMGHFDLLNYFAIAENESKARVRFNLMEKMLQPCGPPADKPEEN
substance,measurement,setting,value
"Syntaxin-7, O15400",listed as a hit,[1],yes
same,listed as a hit,Zinc finger protein DPF3,yes
"Keratin, type II cytoskeletal 1, P04264",listed as a hit,[2],yes
"Tubulin beta-4B chain, P68371",listed as a hit,Tubulin alpha-3E chain,yes
"14-3-3 protein gamma, P61981",listed as a hit,14-3-3 protein epsilon,yes
"Glycerol-3-phosphate acyltransferase 4, Q86UL3",listed as a hit,[3],yes
"Charged multivesicular body protein 2a, O43633",listed as a hit,[4],yes
same,listed as a hit,[5],yes
same,listed as a hit,[6],yes
same,listed as a hit,[1],yes
"Charged multivesicular body protein 1b, Q7LBR1",listed as a hit,[4],yes
same,listed as a hit,[6],yes
"Programmed cell death 6-interacting protein, Q8WUM4",listed as a hit,[7],yes
"Peroxiredoxin-4, Q13162",listed as a hit,[8],yes
"Integrin alpha-V, P06756",listed as a hit,Integrin beta-5,yes
"Laminin subunit beta-1, P07942",listed as a hit,Laminin subunit gamma-1,yes
"Splicing factor 3A subunit 2, Q15428",listed as a hit,[9],yes
"U2 small nuclear ribonucleoprotein A', P09661",listed as a hit,[10],yes
"Splicing factor 3B subunit 3, Q15393",listed as a hit,[11],yes
"U2 snRNP-associated SURP motif-containing protein, O15042",listed as a hit,Splicing factor 45,yes
"Vesicle transport through interaction with t-SNAREs homolog 1B, Q9UEU0",listed as a hit,Syntaxin-8,yes
"U2 small nuclear ribonucleoprotein B'', P08579",listed as a hit,[12],yes
"Vacuolar protein sorting-associated protein 33A, Q96AX1",listed as a hit,[13],yes
"Syntaxin-16, O14662",listed as a hit,[14],yes
same,listed as a hit,[15],yes
"Alpha-soluble NSF attachment protein, P54920",listed as a hit,[15],yes
"U3 small nucleolar RNA-interacting protein 2, O43818",listed as a hit,[16],yes
"Metastasis-associated protein MTA2, O94776",listed as a hit,[17],yes
same,listed as a hit,[18],yes
"Coiled-coil domain-containing protein 7, Q96M83",listed as a hit,Plexin-A1,yes
"Polyadenylate-binding protein 4, Q13310",listed as a hit,[19],yes
"Protein ZBED11, P0CF97",listed as a hit,[20],yes
"Proteasome subunit beta type-5, P28074",listed as a hit,[21],yes
"Elongation factor 1-beta, P24534",listed as a hit,[22],yes
"Putative heat shock protein HSP 90-beta 2, Q58FF8",listed as a hit,[23],yes
"RNA-binding Raly-like protein, Q86SE5",listed as a hit,RNA-binding protein Raly,yes
"Protein disulfide-isomerase, P07237",listed as a hit,[24],yes
"Serine palmitoyltransferase 1, O15269",listed as a hit,[25],yes
"MAP/microtubule affinity-regulating kinase 3, P27448",listed as a hit,[26],yes
"Microtubule-associated protein 1B, P46821",listed as a hit,[27],yes
"Titin, Q8WZ42",listed as a hit,[28],yes
"Homeobox protein Hox-B3, P14651",listed as a hit,[29],yes
"Flotillin-2, Q14254",listed as a hit,THO complex subunit 2,yes
"THO complex subunit 5, Q13769",listed as a hit,THO complex subunit 3,yes
"Interferon-inducible double-stranded RNA-dependent protein kinase activator A, O75569",listed as a hit,[30],yes
"Rho-related GTP-binding protein RhoC, P08134",listed as a hit,[31],yes
"Frizzled-9, O00144",listed as a hit,[32],yes

# — article doi:10.1101/2025.02.07.636106
